IL-1B inflam inh: inhibitors of inflammasome signaling (IL-1 beta secretion); THP-1 LPS/ATP IL-1B secretion, AlphaLISA, 16 h; hits give low values; activity change, % at 57.5 µM; 4.7% of 360,000 active; AID 743279; in the data active = activity change below about -50%; inconclusive = mostly about -30% to -49%
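Secreted IL-1B measured by AlphaLISA bead assay after 16 h compound exposure of THP-1 cells; compounds (final up to 57.5 uM) added 1 h before LPS (250 ng/mL) and ATP (1.25 mM) stimulation; lower signal means less secretion.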
KB-V1 MDR tox: kills drug-selected multidrug resistant KB-V1 cells. KB-V1 MDR cells viability, CellTiter-Glo, 72 h. Potency, µM (series often up to 46.1 µM), actives largely listed as cytotoxic. 3.4% of 400,000 active. AID 1347076; note: nearly all actives have a fitted effect of over 60% in size
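Compound-treated KB-V1 multidrug-resistant cells, 72 h, 37 degrees C; viability by CellTiter-Glo. Fitted qHTS curves give the values.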
HT1080-NT tox: kills 2HG-producing HT-1080-NT fibrosarcoma cells. HT-1080-NT fibrosarcoma viability, CellTiter-Glo ATP luminescence, 48 h. Potency, µM (doses to about 46.1 µM), actives largely listed as cytotoxic. 1.6% of 360,000 active. AID 686970;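 note: NT is the 2HG producing partner of a matched IDH1 knockdown line; nearly all actives have a fitted effect of over 55% in size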
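Compounds were tested in concentration-response format on HT-1080-NT cells for 48 hours at 37 degrees C. Cell viability came from CellTiter-Glo luminescence; curves were classified by r2, response magnitude and activity.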
KB-3-1 tox: KB-3-1 parental cell cytotoxicity | KB-3-1 viability, CellTiter-Glo ATP luminescence, 72 h | Potency, µM (doses to about 46.1 µM), actives largely listed as cytotoxic | 1.4% of 400,000 active | AID 1347075; note: nearly all actives have a fitted effect of over 60% in size
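Multi-concentration cytotoxicity screen in KB-3-1 cells grown in DMEM lacking phenol red with 10% FBS. After 72 h at 37 °C with compound, ATP-dependent luminescence was recorded.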
HT1080 IDH1KD tx: toxicity to HT-1080 IDH1 knockdown cells (counter line); HT-1080 IDH1 knockdown viability, ATP luminescence, 48 h; Potency, µM (top dose mostly 46.1 µM), most hits filed as cytotoxic; 2% of 360,000 active
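% activity derives from luminescence (CellTiter-Glo), normalised to DMSO and no-cell wells. HT-1080-IDH1KD cells, 750/well, had 48 h compound exposure at 37 °C.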
A number is an active result; - = inactive; ? = inconclusive; . = no result shown; ! = repeats disagree; [ ] = dose if it differs, or a comment. Shown are actives, neighbours in structure and some others; about 8.8% of the full set was active somewhere. Unless noted, calls come from the whole dose curve; as a rule, active = well fitted curve in the direction sought with a large enough effect; inconclusive = small, poorly fitted or top-dose-only effect, or another doubt; inactive = no such curve, though single readings can be large; an effect the other way counts as inactive or inconclusive.

SMILES	IL-1B inflam inh	KB-V1 MDR tox	HT1080-NT tox	KB-3-1 tox	HT1080 IDH1KD tx
Cc1cc(C)c(Nc2cc(S(=O)(=O)O)c(N)c3c2C(=O)c2ccccc2C3=O)c(C)c1	-54.6	-	-	-	-
O=C(c1ccc(Cn2c(=O)[nH]c3ccccc3c2=O)cc1)N1CCN(c2ccccn2)CC1	?	-	-	-	-
O=[N+]([O-])c1ccc(N2CCN(c3ccccc3O)CC2)cc1	-76	-	-	-	-
c1ccc(N2CC3COc4ccccc4C3=N2)cc1 (stereo not drawn)	-	-	-	-	-
O=[N+]([O-])c1ccc(N2CCN(c3ccccc3O)CC2)c(Cl)c1	?	?	-	-	-
O=C(NCC1CCCO1)c1ccc2c(c1)S(=O)(=O)c1ccccc1C2=O (stereo not drawn)	-	-	-	-	-
Cn1cccc1Cc1nnc(SCC(=O)NCc2ccccc2)n1-c1ccc(F)cc1	?	?	-	-	-
CCOC(=O)c1ccccc1NC(=O)Cn1c(=O)n(CCC(=O)N2CCc3ccccc3C2)c(=O)c2ccccc21	.	-	.	-	.
CC1CCCC(NCC(O)COC(c2ccc(F)cc2)c2ccc(F)cc2)C1C (stereo not drawn)	-115	18µM	16µM	?	21µM
CCOc1ccc(C(Nc2cccnc2)c2cc(Cl)c3cccnc3c2O)cc1 (stereo not drawn)	-	-	-	?	15µM
COc1ccc(C(=O)NC(=S)NNC(=O)c2cnccn2)cc1	-	-	?	?	2.9µM
O=S(=O)(NCCC1=CCCCC1)c1ccc(OC(F)(F)F)cc1	-91	-	-	-	-
CCOC(=O)CNC(=O)Cn1c(C)cc2ccccc2c1=O	-65	-	-	-	-
COc1nc(NCCc2ccc(OC)c(OC)c2)nc(OC)n1	-	-	-	-	-
N#Cc1c(N)n(CCc2ccc(F)cc2)c2nc3ccccc3nc12	-56.6	-	-	-	-
O=C(Nc1ccccc1)C1CCN(c2ncc(-c3ccc4c(c3)OCCCO4)s2)CC1	.	-	.	-	.
Cc1ccc(C(=O)OCCn2cc(C#N)c(=O)[nH]c2=O)cc1	-	-	-	-	-
Cc1cc(Br)ccc1NC(=O)CN(C)C(=O)C1CCN(c2ncnc3sc(C)c(C)c23)CC1	-56	?	?	-	?
Cc1cc(C(=O)CSc2nnc(NCc3ccccc3)s2)c(C)n1C	-	?	14.6µM	?	?
CN1CCN(C(=O)/C=C/c2c(F)cccc2Cl)CC1	-	-	-	-	-
COc1cc(C=O)c(Br)cc1OCC(=O)NCCc1ccccc1	-	-	-	-	?
O=C(CC(NC(=O)c1ccccc1)c1ccccc1)OCc1nc(-c2cccc(Cl)c2)no1 (stereo not drawn)	.	-	.	?	.
Cc1ccccc1S(=O)(=O)N(C)C[C@@H]1OCc2cnnn2CCCC(=O)N([C@@H](C)CO)C[C@H]1C	-	?	-	-	-
O=C(CCC(=O)c1ccccc1)Nc1ccc(F)c(Cl)c1	.	-	.	-	.
NC1CCN(c2c(F)cc3c(=O)c(C(=O)O)cn(C4CC4)c3c2Cl)C1 (stereo not drawn)	-	-	-	-	-
SMILES	IL-1B inflam inh	KB-V1 MDR tox	HT1080-NT tox	KB-3-1 tox	HT1080 IDH1KD tx
O=C(Nc1ccc(-c2nc3cc(Cl)ccc3o2)cc1)C1CCCO1 (stereo not drawn)	-	10.3µM	-	-	-
O=C(Nc1ccc(C(=O)N2CCCC2)cc1)c1cc(F)c(F)cc1Cl	?	-	-	-	-
O=C(OCC(=O)N1CCCCC1)c1c[nH]c2ccccc12	-	21µM	-	-	-
Nc1c(Cl)cc2c(c1Br)Cc1ccccc1-2	-	-	-	-	-
CC(C)CC(N)c1csc(NC(=O)C(c2ccccc2)c2ccccc2)n1 (stereo not drawn)	-	-	7.31µM	?	2.91µM
CCC(C)OC(=O)/C(C#N)=C/c1ccc(-c2ccc(Br)cc2)o1 (stereo not drawn)	.	-	.	-	.
CC(OC(=O)c1cccs1)C(=O)NC1CCCCC1C (stereo not drawn)	-	-	-	-	-
O=C(Nc1ccccc1)C(c1ccccc1)C1CCCC1 (stereo not drawn)	-91.4	-	-	?	-
CC1CCCC(NC(=O)CSc2ccc(F)cc2)C1C (stereo not drawn)	-	-	-	-	-
COc1cc(C(=O)Nc2nc(OC)c(-c3ccccc3)c(OC)n2)cc(OC)c1OC	-	-	?	-	?
Cn1c2c(c(=O)n(C)c1=O)C(C(F)(F)F)(C(F)(F)F)N=C(CCC1CCCCC1)N2	-58	?	?	23µM	?

Source: PubChem
